This is a sample that favours compounds with a hit; in the whole collection about 1.8% have one here.
MazF activator: increases E. coli MazEF RNase cleavage of RNA. activation, % at 20 µM. hit rate 0.32% among 350,000. P0AE70. FAM/BHQ RNA-DNA oligo cleavage fluorescence, 5 h; in the data active = activation above about 50%
Target sequence (P0AE70 whole entry, looked up): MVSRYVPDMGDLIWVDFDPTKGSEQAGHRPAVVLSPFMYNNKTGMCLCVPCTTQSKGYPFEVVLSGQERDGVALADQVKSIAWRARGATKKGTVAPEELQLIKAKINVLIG
PrPC surface inh: reduces human prion protein on the cell surface; cell surface PrPC, TR-FRET read-out; inhibition, % at 13.8 µM; hit rate 0.43% among 370,000; P04156; AID 720596; in the data active = inhibition above about 24%; also: 0% = median of the test wells and 100% = reference compound wells
Y pestis TopoI: Y. pestis Topo-I inhibition via cleavage products | hit rate 0.064% among 360,000 | Y. pestis Topo-I cleavage product accumulation, plate reader | activity, % at 10 µM | AID 504884; in the data active = activity above about 50%, passing the limit was not always enough
DUSP3 inh: inhibitors of human VHR1 phosphatase (DUSP3); P51452; recombinant VHR phosphatase, pNPP absorbance; inhibition, % at 13.3 µM; hit rate 0.52% among 290,000; AID 1654; in the data active = inhibition above about 50%
Target sequence (P51452 whole entry, looked up): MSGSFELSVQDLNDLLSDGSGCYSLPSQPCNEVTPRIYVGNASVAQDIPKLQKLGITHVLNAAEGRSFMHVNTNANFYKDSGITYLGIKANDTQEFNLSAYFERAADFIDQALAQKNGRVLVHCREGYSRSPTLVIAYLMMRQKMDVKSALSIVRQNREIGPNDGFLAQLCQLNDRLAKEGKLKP
CCHF vOTU inh: blocks the CCHF virus ovarian tumor domain protease | CCHFV vOTU protease, Pep-AMC fluorescence | inhibition, % at 11.5 µM | hit rate 0.55% among 370,000; in the data active = inhibition above about 30%; also: 0% = vehicle wells with enzyme and 100% = no enzyme wells
Vc quorum ag-1: inducers of Vibrio cholerae quorum light production without autoinducers. hit rate 0.16% among 350,000. AID 588436. V. cholerae BH1578 lux reporter, luminescence, 6 h. activation, % at 18.7 µM; in the data active = activation mostly above about 9.7%, no sharp cut-off
Vc quorum ag-2: quorum light induction in BH1578 reporter strain; shares compounds with Vc quorum ag-1; V. cholerae BH1578 lux reporter, luminescence, 6 h; activation, % at 50 µM; 620 tested, under 10 active; AID 602243; call rule not given here
HeLa tox: HeLa cell viability loss at 24 h | CellTiter-Glo ATP luminescence | AID 624140 | 25 tested, under 10 active | activity change, negative = cytotoxicity, % at 35 µM | shares compounds with Vc quorum ag-1;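 active = signal drop with fitted half-maximal concentration at or below twice the highest valid dose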
* = called active by the depositor.

Results for Cc1ccc(Oc2ccc(Cl)cc2NC(=O)c2cnccn2)cc1 ?
MazF activator: 12; PrPC surface inh: 1; Y pestis TopoI: -15; DUSP3 inh: 0; CCHF vOTU inh: -3; Vc quorum ag-1: 17*; Vc quorum ag-2: 0

What do the screens show for `COc1ccc2nc(SCC(=O)NC3(C#N)CCCCC3)[nH]c2c1`?
MazF activator: 2; PrPC surface inh: 4; Y pestis TopoI: 1; CCHF vOTU inh: -5; Vc quorum ag-1: 1

Results for CCCCNC(=O)COC(=O)c1ccc(N(C)C)cc1 ?
MazF activator: 1; PrPC surface inh: 1; Y pestis TopoI: 4; DUSP3 inh: 13; CCHF vOTU inh: 6; Vc quorum ag-1: 170*; Vc quorum ag-2: 359

How did Cc1cccc(N2C(=O)N3[C@@H]4c5ccccc5OC[C@@H]4[C@@H](c4ccccc4)[C@@]3(C)C2=O)c1 do in these assays?
MazF activator: 9; PrPC surface inh: 6; Y pestis TopoI: -1; DUSP3 inh: 5; CCHF vOTU inh: 9; Vc quorum ag-1: 0

What do the screens show for `Cc1cc(Oc2ccc(C#N)cc2)nc(N2CCOCC2)n1`?
MazF activator: -3; PrPC surface inh: -6; Y pestis TopoI: 5; DUSP3 inh: -16; CCHF vOTU inh: 3; Vc quorum ag-1: 25*; Vc quorum ag-2: 0

Results for CCN(CC)S(=O)(=O)c1cccc(-c2nn(-c3ccccc3)cc2/C=C(\C#N)C(=O)NCc2ccco2)c1 ?
MazF activator: -15; PrPC surface inh: -6; Y pestis TopoI: 1; DUSP3 inh: -16; CCHF vOTU inh: -21; Vc quorum ag-1: 0

Results for O=C(Nn1cnnc1)c1ccc(Cl)cc1 ?
MazF activator: 4; PrPC surface inh: -1; Y pestis TopoI: -2; DUSP3 inh: -12; CCHF vOTU inh: 5; Vc quorum ag-1: 3

Results for COCCCN1C(=O)[C@H](CC(=O)NCC23CC4CC(CC(C4)C2)C3)[C@]2(C(=O)OC)CCCCC=C12 ?
PrPC surface inh: 0; CCHF vOTU inh: 7

Results for CC(NC(=O)C(=O)NCCN1CCN(C(=O)c2ccccc2Br)CC1)c1ccccc1 (centres undefined) ?
MazF activator: -11; PrPC surface inh: 2; Y pestis TopoI: 5; DUSP3 inh: -4; CCHF vOTU inh: -8; Vc quorum ag-1: 0

Results for CC(Oc1ccc(Cl)cc1)c1ccnc(N)n1 (centres undefined) ?
MazF activator: -6; PrPC surface inh: 2; Y pestis TopoI: -11; DUSP3 inh: 12; CCHF vOTU inh: 2; Vc quorum ag-1: 0

What do the screens show for `CCOC(=O)C1CCCN(Cc2cccc(Cl)c2)C1` (centres undefined)?
MazF activator: -3; PrPC surface inh: 0; Y pestis TopoI: 4; DUSP3 inh: 4; CCHF vOTU inh: -11; Vc quorum ag-1: 12; Vc quorum ag-2: 0

Results for Clc1ncnc2scc(-c3ccccc3)c12 ?
MazF activator: -3; PrPC surface inh: 4; Y pestis TopoI: 6; DUSP3 inh: 17; CCHF vOTU inh: -4; Vc quorum ag-1: 12; Vc quorum ag-2: 0

Results for CC1CCCN(c2ccc(C(=O)Nc3nnc(C4CC4)s3)cc2[N+](=O)[O-])C1 (centres undefined) ?
MazF activator: 4; PrPC surface inh: 1; Y pestis TopoI: -9; DUSP3 inh: 1; CCHF vOTU inh: 8; Vc quorum ag-1: 2

What do the screens show for `ClCc1nc2ccccc2n1Cc1ccccc1`?
MazF activator: -89; PrPC surface inh: 9; Y pestis TopoI: 5; DUSP3 inh: 2; CCHF vOTU inh: -2; Vc quorum ag-1: 0

How did CS(=O)(=O)c1ccc(C(=O)NNC(=O)c2cc(-c3ccccc3)n[nH]2)cc1 do in these assays?
MazF activator: 0; PrPC surface inh: 0; Y pestis TopoI: 0; CCHF vOTU inh: 6; Vc quorum ag-1: inactive

Results for Cc1noc(C)c1S(=O)(=O)Nc1ccc2c(c1)C(=O)N([C@H](C)CO)C[C@H](C)[C@@H](CN(C)Cc1ccc(C(=O)O)cc1)O2 ?
MazF activator: 3; PrPC surface inh: -1; Y pestis TopoI: 6; CCHF vOTU inh: 6; Vc quorum ag-1: 20; Vc quorum ag-2: 0

Results for O=C(c1cc2cc(Cl)ccc2oc1=O)N1CCCC1 ?
MazF activator: 3; PrPC surface inh: -5; Y pestis TopoI: -1; DUSP3 inh: -18; CCHF vOTU inh: -4; Vc quorum ag-1: 7; Vc quorum ag-2: 0

Bioassay records from PubChem.
